BRCA1 expr act: activators of BRCA1 expression. MCF7-BRCA1-FFLuc reporter, luminescence, 48 h; response scale: scaled: vehicle 0%, 10 µM genistein 100%. Potency, µM (top dose mostly 46.1 µM), for the others: top-dose activation, actives largely listed as activators. 1.1% of 380,000 active; note: potency is the fitted concentration of half-maximal effect; nearly all actives have a fitted effect of over 80% in size
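Luminescence from a BRCA1-driven firefly luciferase in MCF7 cells was the read-out, taken 15 min after substrate addition following 48 h compound exposure at 37 °C. Data were normalized to a 10 microM genistein control and DMSO vehicle.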
gsp agonist: gsp mutant agonism. 0.13% of 340,000 active. gsp mutant cells, cAMP HTRF, 30 min. AID 624287. Potency, µM (series often up to 76.9 µM), for inactives: at the top dose activation (cAMP increase), usual class: activators; active = well fitted activation curve with a large enough effect; inconclusive = small, poorly fitted or top-dose-only effect, or another doubt; inactive = no such curve, though single readings can be large or run the other way; cell line not stated here;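 note: phosphodiesterase inhibitor Ro 20-1724 added with compounds to block cAMP breakdown; potency is the fitted concentration of half-maximal effect; nearly all actives have a fitted effect of over 60% in size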
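Cells in DMEM/10% FBS with G418 were pretreated with compounds in DMSO plus […] (300 uM stock) for 30 min at 37C. cAMP was measured by HTRF (cAMP-d2 plus anti-cAMP antibody-K) after 30 min at room temperature.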
IL-2 act: IL-2 activation | AID 652025 | activation, % (series mostly up to about 46 µM) | IL-2 activation reporter assay, cell-based qHTS; stimulated with anti-CD3/CD4/CD28 beads; in transgenic mouse T cells | 0.065% of 360,000 active; in the data active = activation above about 50%; inconclusive = mostly about 30% to 49%; note: 0% is about no effect
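Unstimulated transgenic mouse T cells preincubated 60 min with compound, then stimulated with anti-CD3/anti-CD4-coated beads plus anti-CD28 for 18 h at 37 degrees C. IL-2 response read as EGFP and DsRed fluorescence by plate cytometry.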
IDH1 R132H inh: inhibitors of human mutant IDH1 R132H; Potency, µM (titrated, usually from 76.6 µM), without a hit: top-dose activity change, negative = inhibition, actives largely listed as inhibitors; O75874; IDH1-R132H enzyme, NADPH consumption, diaphorase/resazurin fluorescence; 0.093% of 390,000 active; note: potency is the fitted concentration of half-maximal effect; % is set by controls: 0 for no effect and ±100 for the full control effect; nearly all actives have a fitted effect of over 65% in size
Target sequence (O75874 whole entry R132H, stated change not applied): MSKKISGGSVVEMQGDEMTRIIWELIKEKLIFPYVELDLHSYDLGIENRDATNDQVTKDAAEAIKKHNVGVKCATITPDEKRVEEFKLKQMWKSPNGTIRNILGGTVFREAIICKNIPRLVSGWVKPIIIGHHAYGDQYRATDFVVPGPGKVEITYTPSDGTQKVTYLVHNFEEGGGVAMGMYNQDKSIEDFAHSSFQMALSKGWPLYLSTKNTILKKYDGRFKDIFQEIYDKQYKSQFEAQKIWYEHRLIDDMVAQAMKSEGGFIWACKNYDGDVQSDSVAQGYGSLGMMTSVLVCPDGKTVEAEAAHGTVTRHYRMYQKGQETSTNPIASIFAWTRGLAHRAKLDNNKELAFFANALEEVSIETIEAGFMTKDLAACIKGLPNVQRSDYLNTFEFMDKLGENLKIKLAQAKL
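IDH1-R132H (0.5 ug/mL dispensed) in pH 7.5 Tris buffer was preincubated 30 min with compound, then given a substrate mix of 0.016 mM NADPH and 2 mM alpha-KG for 80 min at room temperature; remaining NADPH was read by diaphorase/resazurin fluorescence.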
gsp antag: gsp mutant antagonism. gsp-mutant cells, cAMP HTRF, 30 min. Potency, µM (doses to about 76.9 µM), without a hit: at the highest dose activity change, negative = inhibition, actives largely listed as inhibitors. 0.4% of 340,000 active; calls by dose curve; cell line not stated here;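 note: intracellular cAMP measured with PDE inhibitor Ro 20-1724 present during compound exposure; potency is the fitted concentration of half-maximal effect; % is set by controls: 0 for no effect and ±100 for the full control effect; nearly all actives have a fitted effect of over 65% in size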
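Measurement of cellular cAMP by homogeneous time-resolved fluorescence following a 30 min compound exposure at 37C. The PDE inhibitor […] was present throughout; the assay buffer was DPBS with 0.05% BSA and 0.005% Tween 20.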
Active calls of the source: *; [ ] = dose if it differs, or a comment. Most compounds without a hit are left out; they make up all but 1.5% or so of the library. Unless noted, calls come from the whole dose curve; as a rule, active = well fitted curve in the direction sought with a large enough effect; inconclusive = small, poorly fitted or top-dose-only effect, or another doubt; inactive = no such curve, though single readings can be large; an effect the other way counts as inactive or inconclusive.

O=C(OCc1ccccc1)c1ccc2c(c1)-c1ccccc1C2=O was read as BRCA1 expr act 8.9µM*, gsp agonist -30%, IL-2 act -3, IDH1 R132H inh 3% and gsp antag -15%.
For CCOc1c(Br)cc(C2C=C(C(=O)O)Nc3ncnn32)cc1OC (configuration not stated) the results were BRCA1 expr act 0% and IDH1 R132H inh -6%.
For COc1ccccc1C(=O)N1CCN(Cc2cc(=O)oc3cc(C)ccc23)CC1 the results were IDH1 R132H inh 15%.
`CN(C(=O)CSc1ncnc2sc3c(c12)CCCC3)C1CCS(=O)(=O)C1` (configuration not stated) gave BRCA1 expr act -41%, gsp agonist 11µM*, IL-2 act -1, IDH1 R132H inh 4% and gsp antag -4%.
For CCC(C)NC(=O)c1ccc2nc(-c3cccs3)c(-c3cccs3)nc2c1 (configuration not stated) the results were BRCA1 expr act 3%.
`C=C(C)C1Cc2cc3ccc(=O)oc3cc2O1` (configuration not stated) gave BRCA1 expr act 10µM*, gsp agonist -16%, IL-2 act 1, IDH1 R132H inh 3% and gsp antag 12%.
`O=C(COC(=O)c1ccccc1)Nc1ncc([N+](=O)[O-])s1` gave BRCA1 expr act 58%, gsp agonist -1%[15.4 µM], IL-2 act 0, IDH1 R132H inh 8% and gsp antag -6%.
For COc1ccccc1NC(=O)CSc1nnc(C)s1 the results were BRCA1 expr act 21%, gsp agonist 9%, IL-2 act 2, IDH1 R132H inh -7% and gsp antag 7%.
CN(C)S(=O)(=O)c1cccc(N=C2NN=C(c3ccccc3)CS2)c1 was read as BRCA1 expr act -67%, gsp agonist -10%, IL-2 act 0, IDH1 R132H inh 40µM* and gsp antag -1%.
For CCOC(=O)c1ccc2ncc(-c3ccccc3)nc2c1 the results were BRCA1 expr act 13µM*, gsp agonist -1%[15.4 µM], IL-2 act 0, IDH1 R132H inh 5% and gsp antag -1%.
Cc1ccc(-c2noc(-c3ccno3)n2)cc1 was read as BRCA1 expr act 8.9µM*, gsp agonist 1%[15.4 µM], IL-2 act -1, IDH1 R132H inh 12% and gsp antag 3%.
Screening C[C@@H]1OC(C2CCCCC2)N(C)[C@H]2C[C@H]3c4[nH]c5ccccc5c4CCN3C[C@@H]12 (some centres not stated) returned BRCA1 expr act -17% and IL-2 act -1.
For Cc1nc(Nc2ccc(Cl)c(Cl)c2)sc1C(=O)Nc1ccccc1 the results were BRCA1 expr act -2%, gsp agonist 2%, IL-2 act -3, IDH1 R132H inh 2% and gsp antag 50µM*.
`OC(c1ccccc1)c1nc(-c2ccc(F)c(Cl)c2)cs1` (configuration not stated) gave BRCA1 expr act 49% and IL-2 act 0.
`O=C1NC(=S)SC1=Cc1ccc(Cl)cc1` gave BRCA1 expr act -26%, gsp agonist 22%, IL-2 act -1, IDH1 R132H inh -11% and gsp antag 28µM*.
For Cc1ccc(SCc2nc(N)nc(Nc3ccccc3C)n2)c(C)c1 the results were BRCA1 expr act 23%, gsp agonist -1%, IL-2 act 0, IDH1 R132H inh 4% and gsp antag -15%.
For CC(=O)OCc1cnc(C)c2oc(=O)c(C(=O)Nc3ccc(F)cc3C)cc12 the results were BRCA1 expr act 5% and IDH1 R132H inh 6%.
`O=C(NCCc1cccs1)c1ccc(Cn2c(SCc3cccc(F)c3)nc3cccnc32)cc1` gave IDH1 R132H inh -7%.
For CN(C)/C=C/C(=O)c1ccc(-c2ccc(Cl)cc2Cl)o1 the results were BRCA1 expr act 11µM*, gsp agonist -6%[15.4 µM], IL-2 act -1, IDH1 R132H inh 3% and gsp antag 1%.
CCN(CC)S(=O)(=O)c1cccc(C(=O)NNC(=O)c2ccc3[nH]c(=O)c(=O)[nH]c3c2)c1 was read as BRCA1 expr act -7%, gsp agonist 13µM*, IL-2 act 0, IDH1 R132H inh 0% and gsp antag 2%.
For COCCn1c(C)cc(C(=O)COC(=O)c2ccc(S(=O)(=O)N(C)C)cc2)c1C the results were BRCA1 expr act 1%, gsp agonist inconclusive, IL-2 act 1, IDH1 R132H inh -2% and gsp antag 10%.
Screening Cc1[nH]n(-c2cccc(Cl)c2)c(=O)c1C=NC12CN3CN(CN(C3)C1)C2 returned BRCA1 expr act 2%, gsp agonist 4%, IL-2 act -3, IDH1 R132H inh -1% and gsp antag 0%.
`COCc1nnc(NC(=O)c2cccc(NC(=O)C(C)C)c2)s1` gave BRCA1 expr act inconclusive, gsp agonist -57%, IL-2 act 2, IDH1 R132H inh 21% and gsp antag -2%.
Screening Cc1cc(C(=O)O/N=C(\N)c2ccc(C(C)(C)C)cc2)no1 returned BRCA1 expr act 2.5µM*, gsp agonist -16%, IL-2 act 1, IDH1 R132H inh 0% and gsp antag -6%.
`Cc1nn(-c2ccccc2)c(Cl)c1/C=N/NC(=O)c1ccccc1F` gave BRCA1 expr act 11µM*, gsp agonist 9%[15.4 µM], IL-2 act -1, IDH1 R132H inh 1% and gsp antag 1%.
COc1cc2c(cc1NC(=O)Cc1ccc(C)cc1)oc1ccccc12 was read as BRCA1 expr act 7.9µM*, gsp agonist inconclusive, IL-2 act -4, IDH1 R132H inh 1% and gsp antag -28%.
COc1ccc(-c2csc(NC(=O)c3ccccc3NS(=O)(=O)c3ccc(F)c(F)c3)n2)cc1 was read as BRCA1 expr act -27%, gsp agonist -13%[15.4 µM], IL-2 act -4, IDH1 R132H inh inconclusive and gsp antag 32µM*.
For CC(C)(C)N=C1NN=C(c2ccc(S(=O)(=O)N3CCCCC3)cc2)CS1 the results were BRCA1 expr act -38%, gsp agonist 25%[15.4 µM], IL-2 act -1, IDH1 R132H inh -1% and gsp antag -1%.
For Cc1ccc(-c2cc(C(=O)NCc3ccco3)no2)cc1 the results were BRCA1 expr act 4µM*, gsp agonist -38%, IL-2 act -3, IDH1 R132H inh 5% and gsp antag 5%.
For COc1cccc(Cn2c(CNC(=O)Cc3cccc(C)c3)nc3cccnc32)c1 the results were IDH1 R132H inh -9%.
For O=C(c1cc2ccccc2oc1=O)N1CCN(c2ccc(F)cc2)CC1 the results were IDH1 R132H inh -10%.
